# Results: PubChem BioAssay
# “And” between values parts separate entries of the source, which are not always exact repeats. Equal entries are not always repeated.
# Test: growth inhibition, single agents and combos, HTB85, cell-based, BGB or cisplatin IC20 combos, synergistic combos for chromothripsis tumors (AID 1671453);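 also: cells exposed for 96 hours before readout; 0% = vehicle DMSO and 100% = high DMSO killing control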
# Conditions: HTB85 osteosarcoma cells, drug combinations, measured here: with BGB IC20, at 0.5 µM, stronger effect = higher value
row,Compound,inhibition
1,O=C(O)P(=O)(O)O,-66.1%
2,C[C@H]1COc2c(C3(N)CC3)c(F)cc3c(=O)c(C(=O)O)cn1c23,-30.1%
3,Nc1nc2c(ncn2CCC(CO)CO)c(=O)[nH]1,-16.4% and -34.5%
4,CN(C)/N=N/c1nc[nH]c1C(N)=O,3.62% and -33.2%
5,CC1CCc2cc(F)cc3c(=O)c(C(=O)O)cn1c23 (configuration not stated),-53.3% and -0.618%
6,CCN1CCN(c2cc3c(cc2F)c(=O)c(C(=O)O)cn3C2CC2)CC1,-19%

# Same assay, conditions: HTB85 osteosarcoma cells, drug combinations, measured here: with BGB IC20, at 5 µM, stronger effect = higher value
row,Compound,inhibition
1,O=C(O)P(=O)(O)O,-35%
2,C[C@H]1COc2c(C3(N)CC3)c(F)cc3c(=O)c(C(=O)O)cn1c23,-48.1%
3,Nc1nc2c(ncn2CCC(CO)CO)c(=O)[nH]1,-7.68% and -31%
4,CN(C)/N=N/c1nc[nH]c1C(N)=O,-31.2% and -31.5%
5,CC1CCc2cc(F)cc3c(=O)c(C(=O)O)cn1c23 (configuration not stated),-33.8% and -1.4%
6,CCN1CCN(c2cc3c(cc2F)c(=O)c(C(=O)O)cn3C2CC2)CC1,-4.03%
